The nature of assay [1]: qHTS of pediatric cancer cell lines to identify multiple opportunities for drug repurposing: Primary screen for TC32 cells (AID 1347089). Note: nearly all actives have a fitted effect of over 60% in size. Put shortly:
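In the primary qHTS, MIPE compounds were tested at 11 concentrations (0.78 nM to 46 µM) and NPC compounds at 8 (0.59 nM to 46 µM) on TC32 cells for 48 h. CellTiter-Glo luminescence gave viability.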

A short description of assay [2]: qHTS of pediatric cancer cell lines to identify multiple opportunities for drug repurposing: Primary screen for DAOY cells (AID 1347090). Note: nearly all actives have a fitted effect of over 55% in size. Put shortly:
(§1)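 Cell viability, CellTiter-Glo luminescence; 500-1,000 cells/well, 8- or 11-point titration, 48 h compound exposure at 37 degrees C, 5% CO2. Controls: DMSO neutral, bortezomib 2.3 µM final as positive.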
(Quantitative high-throughput screening tests each substance at several concentrations.)

Assay [3] can be described thus: qHTS of pediatric cancer cell lines to identify multiple opportunities for drug repurposing: Primary screen for SJ-GBM2 cells (AID 1347091). Put shortly:
as §1

Assay [4] is described as follows: qHTS of pediatric cancer cell lines to identify multiple opportunities for drug repurposing: Primary screen for BT-37 cells (AID 1347094). An outline of the steps: (§2)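 Cells plated at 500-1,000/well in growth medium, compounds added after 5 h. MIPE tested at 11 points (from 0.78 nM), NPC at 8 points (from 0.59 nM). CellTiter-Glo luminescence after 48 h; concentration-response curves from primary screen.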

The nature of assay [5]: qHTS of pediatric cancer cell lines to identify multiple opportunities for drug repurposing: Primary screen for NB-EBc1 cells (AID 1347095). Put shortly: as §2
Assay [6] can be described thus: qHTS of pediatric cancer cell lines to identify multiple opportunities for drug repurposing: Primary screen for U-2 OS cells (AID 1347096). Note: nearly all actives have a fitted effect of over 50% in size. Put shortly: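 Cells (500-1,000/well) rested 5 h, then received compounds for 48 h; metabolically active cells were measured by CellTiter-Glo luminescence. Final concentrations spanned up to 46 µM (MIPE, 11-point) or 0.59 nM-46 µM (NPC, 8-point) in primary screens, 11-point in follow-ups.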

The nature of assay [7]: qHTS of pediatric cancer cell lines to identify multiple opportunities for drug repurposing: Primary screen for Saos-2 cells (AID 1347097). Note: nearly all actives have a fitted effect of over 40% in size. Put shortly:
as §2

The nature of assay [8]: qHTS of pediatric cancer cell lines to identify multiple opportunities for drug repurposing: Primary screen for SK-N-MC cells (AID 1347093). Put shortly:
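Metabolically active cells were quantified by ATP-dependent luminescence (CellTiter-Glo, 15 min at room temperature) following 48 h treatment. Cells had been plated at 500-1,000 per well and settled for 5 h beforehand.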

A short description of assay [9]: qHTS of pediatric cancer cell lines to identify multiple opportunities for drug repurposing: Primary screen for A673 cells (AID 1347092). Note: nearly all actives have a fitted effect of over 45% in size. An outline of the steps:
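48 h compound exposure, A673, 500-1,000 cells/well, 37 degrees C/5% CO2. MIPE: 11-point, 0.78 nM-46 µM; NPC: 8-point, 0.59 nM-46 µM (final). Readout CellTiter-Glo luminescence after 15 min RT.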

Molecules are shown by their SMILES. Results filed as inconclusive are left out. Calls of active or inactive are those of the source. Calls come from the whole dose curve; as a rule, active = well fitted curve in the direction sought with a large enough effect; inconclusive = small, poorly fitted or top-dose-only effect, or another doubt; inactive = no such curve, though single readings can be large; an effect the other way counts as inactive or inconclusive.
Potency is the fitted concentration of half-maximal effect.

On to `Cn1cc(C=C2C(=O)Nc3cccnc32)c2ccccc21`, for which the Potency result in assay [1], in assay [2], in assay [3], in assay [4], in [5] and in assay [6] was “inactive” throughout. In addition, the Potency entry in assay [7] is “inactive”.
As to `C=C1C(=O)[C@@]23C(CC[C@@H]1[C@H]2O)[C@@]12CO[C@]3(O)[C@@H](O)[C@@H]1C(C)(C)CC[C@@H]2O` (stereo partly drawn), the Potency is 16.5 µM (active) in assay [1]; 2.35 µM (active) in assay [2]; 8.33 µM (active) in [3]; 1.66 µM (active) in assay [8]; 27.3 µM (active) in [4]; 2.09 µM (active) in [5]. Besides, the figures for the Potency in assay [6] and in [7] were 14.8 µM (active) and 4.69 µM (active), respectively.
On to `NS(=O)(=O)c1cccc2c1C(=O)c1cccc(O)c1C2=O`, for which, in assay [1], the Potency result was “inactive”. Moreover, the Potency in assay [2] is 0.935 µM (active); in assay [3], 0.59 µM (active); in assay [8], 0.935 µM (active); in assay [4] it was 0.432 µM (active); in [5], 0.833 µM (active); in assay [6] it was 0.59 µM (active). The Potency in assay [7] is 0.264 µM (active).
Regarding `CNC(=O)c1ccc2cc(C3(O)CCn4cncc43)ccc2c1` (stereo not drawn), the Potency result in assay [1], in [2], in [3], in assay [8], in [4] and in assay [5] was “inactive” in each case. The Potency result in assay [6] is “inactive”.
As for `CC#CCn1c(N2CCC[C@@H](N)C2)nc2c1c(=O)n(Cc1nc(C)c3ccccc3n1)c(=O)n2C`, the Potency result in assay [1], in assay [2], in assay [3], in [4], in [5] and in [6] was “inactive” throughout. In addition, in assay [9], the Potency is 23.5 µM (active).
Turning to `COc1cccc2c1CCCC2CCCN1CCN(C2CCCCC2)CC1` (stereo not drawn), the Potency result in assay [1], in assay [2], in [9] and in assay [6] was “inactive” throughout. The Potency in [3] and in assay [8] was 18.7 µM (active) throughout.
Turning to `CC[C@H]1OC(=O)[C@H](C)[C@@H](O[C@H]2C[C@@](C)(OC)[C@@H](O)[C@H](C)O2)[C@H](C)[C@@H](O[C@@H]2O[C@H](C)C[C@H](N(C)C)[C@@H]2O)[C@](C)(O)C[C@@H](C)CN(C)[C@H](C)[C@@H](O)[C@]1(C)O`, the Potency entry in assay [1], in [2], in assay [3], in [9], in assay [8] and in assay [5] was “inactive” in each case. In assay [6], the Potency entry is “inactive”.
Turning to `NC1CCC(Nc2nc(Nc3ccc(C(=O)N4CCCCC4)cc3)c3ncn(-c4cccc(F)c4)c3n2)CC1` (stereo not drawn), the Potency result in assay [1], in assay [2], in assay [3], in [8], in assay [4] and in [5] was “inactive” throughout. The Potency result in assay [6] and in [7] was “inactive” throughout.
On to `O=c1c(-c2ccc(O)cc2)coc2cc(O[C@@H]3O[C@H](CO)[C@H](O)[C@H](O)[C@H]3O)ccc12`, for which the Potency entry in assay [1], in [2], in [3], in [8], in assay [4] and in assay [5] was “inactive” in each case. In addition, the Potency result in assay [6] and in assay [7] was “inactive” in each case.
As to `CN1[C@@H]2CCC[C@@H]1CC(NC(=O)c1nn(C)c3ccccc13)C2` (stereo partly drawn), the Potency entry in [1], in assay [2], in assay [3], in assay [9], in assay [8] and in assay [4] was “inactive” throughout. Moreover, the Potency result in assay [6] and in assay [7] was “inactive” throughout.
In the case of `Clc1ccc(-c2nc3sccn3c2C=NOCc2ccc(Cl)c(Cl)c2)cc1`, the Potency entry in [1], in [2], in assay [3], in assay [4] and in assay [6] was “inactive” throughout.
Turning to `CN(C)Cc1cccc(N=C(c2ccccc2)c2c(O)[nH]c3cc(C(=O)N(C)C)ccc23)c1`, the Potency entry in assay [1] and in assay [6] was “inactive” each time. The Potency in [2] is 2.96 µM (active); in [3], 18.7 µM (active); in assay [8] it was 14.8 µM (active); in assay [4] it was 15.3 µM (active); in assay [5] it was 18.7 µM (active); in assay [7], 11.8 µM (active).
Consider `CC(=Cc1ccccc1)C=C1SC(=S)N(CC(=O)O)C1=O`, for which the Potency entry in assay [1], in assay [2], in assay [9], in assay [4], in assay [5] and in assay [6] was “inactive” throughout. Moreover, the Potency entry in assay [7] was “inactive”. Also, the Potency in assay [8] is 13.2 µM (active).
On to `O=c1[nH]cnc2c1ncn2[C@H]1CC[C@@H](CO)O1`, for which the Potency result in assay [1], in assay [2], in assay [4], in assay [5], in assay [6] and in assay [7] was “inactive” each time. Further, in assay [8], the Potency was 9.35 µM (active).
In the case of `C[N+](C)(C)CC(=O)O`, the Potency entry in assay [1], in assay [2], in [9], in assay [4], in assay [5] and in assay [6] was “inactive” in each case. Moreover, in [7], the Potency entry is “inactive”. For the same compound, the Potency in assay [8] was 16.6 µM (active).
For the compound `CC(C)(C)Cn1c(N)nc2ccc(-c3[nH]c(C(C)(C)C)nc3-c3ccc(F)cc3)nc21`, the Potency is 29.4 µM (active) in assay [1], 23.5 µM (active) in [2], 18.7 µM (active) in [9] and 24.3 µM (active) in assay [4]. Moreover, the Potency entry in assay [5], in assay [6] and in assay [7] was “inactive” each time.
Regarding `C[C@]12CC[C@@H]3c4ccc(O)cc4C[C@@H](CCCCCCCCCS(=O)CCCC(F)(F)C(F)(F)F)[C@H]3[C@H]1CC[C@H]2O` (stereo partly drawn), the Potency entry in assay [1], in [2], in [9], in [5] and in [6] was “inactive” throughout.
`N#Cc1ccc(NC(=O)Nc2ccccc2Br)c2n[nH]nc12`: the Potency entry in assay [1], in [2], in assay [6] and in assay [7] was “inactive” throughout. Moreover, the figures for the Potency in [9] and in assay [8] were 23.5 µM (active) and 26.4 µM (active), respectively.
As for `O=C(O)c1ccc(-c2c[nH]c3ncc(-c4ccccc4)cc23)cc1C1CCCC1`, the Potency entry in assay [1], in assay [2], in assay [4], in [5], in assay [6] and in assay [7] was “inactive” throughout. In addition, in assay [8], the Potency was 0.166 µM (active).
As to `C[C@H](NC(=O)c1sccc1OCc1ccc(Cl)cc1)c1ccccc1`, the Potency entry in [1] and in assay [6] was “inactive” in each case. The Potency was 18.7 µM (active) in assay [2], 23.5 µM (active) in [9], 13.2 µM (active) in assay [8] and 27.3 µM (active) in assay [4].
With `C[C@H]1[C@H](NC(=O)C(=NOC(C)(C)C(=O)O)c2csc(N)n2)C(=O)N1S(=O)(=O)O`, the Potency result in assay [1], in [2], in assay [8], in assay [4], in assay [5] and in [6] was “inactive” throughout. The Potency result in assay [7] was “inactive”.

The record behind these values is PubChem BioAssay (NCATS).
